Assay outcomes from PubChem BioAssay.
The list is not random: actives were taken first. Their share in the collection is about 6.9%.
M1 agonist = M1 muscarinic receptor agonism. 64,000 tested, 3% active. B-score at 10 µM. CHO-M1 cells, Fluo-4 calcium fluorescence, agonist mode; hits give high values;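 active = fluorescence rise, raw or as B-score row- and column-corrected plate score, outside the 99.7% band of its plate's samples, either direction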
FXIIa mix inh = factor XIIa (human) inhibition, mixture screen; P00748; purified FXIIa, fluorogenic substrate, pooled mixtures; inhibition, % at 5 µM; 62,000 tested, 0.2% active; AID 684
HER2 expr 66K = inhibitors of human Her2 kinase expression; 65,000 tested, 0.69% active; SKBR-3 HER2 protein level, AlphaScreen, 18-24 h; hits give low values; HER2 level % of control, % at 10 µM; P04626;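 active = HER2 level under 5% of the carrier-only control; inconclusive = no clear call, values can overlap the other calls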;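 also: lower value means stronger loss of Her2 protein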
M1 antagonist = blocks the rat M1 muscarinic receptor response to acetylcholine; CHO-M1 cells, Fluo-4 calcium, ACh EC80 antagonist mode; hits give low values; B-score at 10 µM; 64,000 tested, 3.4% active; AID 628;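 active = calcium fluorescence response, raw or row-and-column corrected B-score, differing from the plate sample mean either way at a set confidence level, mostly lower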
Target sequence (P08482 whole entry, looked up): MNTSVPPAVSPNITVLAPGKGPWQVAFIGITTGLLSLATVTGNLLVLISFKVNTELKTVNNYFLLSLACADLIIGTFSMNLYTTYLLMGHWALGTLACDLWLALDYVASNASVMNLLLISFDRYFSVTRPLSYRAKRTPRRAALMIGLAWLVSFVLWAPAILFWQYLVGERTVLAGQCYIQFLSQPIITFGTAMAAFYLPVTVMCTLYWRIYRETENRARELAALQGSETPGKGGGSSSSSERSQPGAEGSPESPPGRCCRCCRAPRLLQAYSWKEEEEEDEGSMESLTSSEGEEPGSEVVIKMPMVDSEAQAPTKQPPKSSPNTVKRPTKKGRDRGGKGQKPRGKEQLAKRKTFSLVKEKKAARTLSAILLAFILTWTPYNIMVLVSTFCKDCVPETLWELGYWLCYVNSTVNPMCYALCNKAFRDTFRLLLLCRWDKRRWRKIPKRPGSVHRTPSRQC
FXIa mix inh = factor XIa (human) inhibition, mixture screen. P03951. purified FXIa, fluorogenic substrate, pooled mixtures. inhibition, % at 5 µM. 62,000 tested, 0.19% active. AID 680;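 also: each value is inhibition by a whole ten-compound pool holding the compound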
JNK3 inh = JNK3 (human) kinase inhibition. purified JNK3 kinase activity, HTS. 60,000 tested, 0.61% active. inhibition, % at 8 µM; in the data active = inhibition above about 17%
M1 ag confirm = rat M1 muscarinic agonism, confirmation; shares compounds with M1 agonist; CHO-M1 cells, Fluo-4 calcium fluorescence, agonist mode; actives lie on both sides; fluorescence change (max-min) at 10 µM; 1,700 tested, 19% active; AID 1488;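 active = fluorescence change differs from the solvent-only DMSO control mean at a set confidence level in both duplicate runs; inconclusive = differs from solvent-only control mean in just one of two runs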;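 also: an EC20 dose of acetylcholine follows compound addition during the same imaging run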
M4 ag counter = counter-screen for M1 agonists: activity at rat M4 receptor; shares compounds with M1 agonist; CHO M4/Gqi5 cells, Fluo-4 calcium fluorescence, agonist mode; actives lie on both sides; fluorescence change (max-min) at 10 µM; 1,700 tested, 9% active;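 active = fluorescence change differing from the plate's solvent-only control wells at 99.7% confidence in both duplicates, whether higher or lower; inconclusive = differs from solvent controls in only one of two duplicates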
Hits are given with their value; - = inactive; ? = inconclusive; . = not tested or not shown. Rule as the data show it, unless noted: active = inhibition above about 20% (passing the limit was not always enough); inactive = the rest.

SMILES	M1 agonist	FXIIa mix inh	HER2 expr 66K	M1 antagonist	FXIa mix inh	JNK3 inh	M1 ag confirm	M4 ag counter
CCN=C(NCC)SC1CC(=O)N(c2cccc(OC)c2)C1=O (stereo not given)	-	-	-	-	-	-	.	.
O=C(O)c1ccccc1S(=O)(=O)c1ccccc1CO	8	-	-	-	-	-	-	-
CCc1nn(C(C)C(=O)Nc2cccc(C)c2C)c(=O)c2cc3occc3n12 (stereo not given)	-	-	-	-	-	-	.	.
COc1cc(/C=C/C(=O)CC(=O)/C=C/c2ccc(O)c(OC)c2)ccc1O	164	-	-	-	-	-	367	401
CC(=O)Nc1ccc(S(=O)(=O)c2ccc(N)cc2)cc1	-	-	-	-	-	-	.	.
CC(=O)Nc1nc(SCCCc2ccccc2)n[nH]1	-	-	-	-	-	-	.	.
O=C1OCc2cc(NC(=O)C3CCCO3)ccc21 (stereo not given)	-	-	-	-	-	-	.	.
COC(=O)c1cc(NC(=O)Cn2c(=O)cnc3ccccc32)cc(C(=O)OC)c1	-	-	-	-	-	-	.	.
Cc1oc(C)c2c(=O)ccc3c(c12)OC(N)=C(C#N)C3c1ccccc1 (stereo not given)	-	-	-	-	-	-	.	.
COC(=O)C1=C(C)NC2=C(C(=O)CCC2)C1c1ccccn1 (stereo not given)	-	-	-	-	-	-	.	.
CN1CCN(c2nc(-c3cccs3)cc(C(F)(F)F)n2)CC1	3.1	-	-	-18	-	.	?	?
CCCn1cc(SCC(=O)Nc2nnc(C)s2)c2ccccc21	-	-	-	-	-	-	.	.
COc1cccc(C(=O)N2CCN(C3CCC(c4ccccc4)CC3)CC2)c1OC (stereo not given)	18.2	-	-	-3.14	-	-	?	-
COc1ccc(CNC2CC(=O)N(C)C2=O)cc1 (stereo not given)	3.4	-	-	-	-	-	-	-
COc1ccc(-c2nnc3ccc(SCC(N)=O)nn23)cc1OC	-	-	-	-	-	-	.	.
COc1cc(C2C3=C(CC(C)(C)CC3=O)N(C)C(=O)N2C)cc(OC)c1OC (stereo not given)	-	-	-	-	-	.	.	.
COc1cccc(C2=CC(c3ccc(N(C)C)cc3)n3nnnc3N2)c1 (stereo not given)	-	.	-	-	.	-	.	.
O=C1OCc2ccc(NC(=O)C3CCCCC3)cc21	-3.27	-	-	-	-	.	-36.2	-
CCN1C(=O)/C(=C2/SC(C)=C(C)N2CC)SC1=S	3.2	-	-	-	-	-	-	-
CC1CCCN(C(=O)C(Cc2ccccc2)n2cccc2)C1 (stereo not given)	-	-	-	-	-	-	.	.
[O-][n+]1c2ccc3nonc3c2nn1-c1ccccc1Cl	-	-	-	-	-	-	.	.
CC(C)CCn1c(SCC(=O)OCn2nnc3ccccc3c2=O)nc2ccccc2c1=O	3.67	-	-	-	-	-	-	-
O=C(c1ccc(N2CCCCS2(=O)=O)cc1)N1CCN(c2ccc(N3CCOCC3)nn2)CC1	-	-	-	-	-	-	.	.
Cc1c(C(=O)Nc2cccc(Cl)c2)oc2ccc(S(=O)(=O)N3CCC4(CC3)OCCO4)cc12	3.6	-	-	-	-	.	-	-
O=C(CSCc1ccccc1)N1CCN(Cc2ccc3c(c2)OCO3)CC1	-	.	-	-	.	-	.	.
SMILES	M1 agonist	FXIIa mix inh	HER2 expr 66K	M1 antagonist	FXIa mix inh	JNK3 inh	M1 ag confirm	M4 ag counter
CC(C)C(OC(=O)c1cccs1)C(=O)NCc1cccs1 (stereo not given)	-	-	-	-	-	-	.	.
Cc1cc(C(=O)Nc2c(F)cc(F)cc2Br)no1	-	-	-	-	-	-	.	.
CCOc1cc(C(=O)N(C)c2ccccc2)cc(OCC)c1OCC	-	-	-	-	-	-	.	.
O=C(O)C1CCC(=O)N1C1CCCC1 (stereo not given)	5	-	-	-	-	-	-29	?
C=CCNS(=O)(=O)c1cccc2cc(C(=O)O)c(O)cc12	3.58	-	-	-	-	-	-	-
CCC(C)(C)NC(=O)C(c1cccc(OC)c1)N(C(=O)c1ccn[nH]1)c1cccc(OC)c1 (stereo not given)	12	-	-	-	-	-	-24	-68
COc1ccccc1Oc1ccc(S(=O)(=O)NCc2ccccn2)cc1	12	-	-	-	-	.	?	?
CCOC(=O)c1c(C)oc2ccc(OCC(=O)C(C)(C)C)cc12	-	-	-	-	-	-	.	.
N=c1n(CCN2CCCCC2)c2ccccc2n1CC(O)COc1ccccc1 (stereo not given)	-	-	-	-	-	-	.	.
CCOC(=O)N1CCC(NCCNC(=O)c2ccccc2)CC1	.	-	-	.	-	.	.	.
Cc1ccccc1OCC(=O)Nc1cccc(NC(=O)c2ccco2)c1	7	-	-	-	-	-	?	?
CCN1C(=O)c2cccc3c(S(=O)(=O)Nc4ccc(OC)cc4OC)ccc1c23	5.33	-	-	-	-	-	-	-
COc1ccc(C2C(C(=O)c3cccs3)=C(O)C(=O)N2c2nnc(C)s2)cc1OC (stereo not given)	67.5	-	-	-	-	-	96.1	-
COCCCN1C(=O)C(=O)/C(=C(/O)c2ccccc2)C1c1ccc(N(C)C)cc1 (stereo not given)	-	-	-	-	-	-	.	.
CCN(C(=O)COc1cc(=O)n(CC)c2ccccc12)c1cccc(Cl)c1	4.36	-	-	-	-	-	-	-
COC(=O)c1ccc(OCC2c3cc(OC)c(OC)cc3CCN2C(=O)C2CC2)cc1 (stereo not given)	8.7	-	-	-	-	.	-32	-
CCn1c(SCc2ccc(OC)cc2)nnc1-c1ccncc1	-	-	-	-	-	-	.	.
CCc1ccc(N(CC(=O)Nc2ccc(OC)cc2OC)S(C)(=O)=O)cc1	-	-	-	-	-	-	.	.
COc1ccc(C(=O)NCCn2cc(SCC(=O)Nc3cc(C)on3)c3ccccc32)cc1OC	3.5	-	-	-	-	-	-27	-
O=C(C1CCCN(S(=O)(=O)c2ccc(F)cc2)C1)N(Cc1cccs1)C1CC1 (stereo not given)	-	-	-	-	-	.	.	.
CCCn1c(=NC(=O)c2ccc3c(c2)OCO3)c(C#N)cc2c(=O)n3cccc(C)c3nc21	-	-	-	-	-	-	.	.
CC(=O)c1cc2c(cc1NC(=O)Nc1cccc(Cl)c1)OCCO2	19	-	-	-	-	-	-	-
COc1cccc2c1N1C(=O)c3c(C(=O)O)cccc3C1CC2(C)C (stereo not given)	-	-	-	-	-	-	.	.
